TRHR PAM: qHTS for Small Molecule Agonists and Allosteric Enhancers of Human TRH Receptor: Primary Screen for Enhancers; TRHR cells, fluo-8 calcium fluorescence, EC20 TRH enhancement; enhancement, % at 2 µM; 360,000 compounds, 0.66% hits; in the data active = enhancement above about 30%; note: 0% is about no effect
Target sequence (P34981 whole entry, looked up): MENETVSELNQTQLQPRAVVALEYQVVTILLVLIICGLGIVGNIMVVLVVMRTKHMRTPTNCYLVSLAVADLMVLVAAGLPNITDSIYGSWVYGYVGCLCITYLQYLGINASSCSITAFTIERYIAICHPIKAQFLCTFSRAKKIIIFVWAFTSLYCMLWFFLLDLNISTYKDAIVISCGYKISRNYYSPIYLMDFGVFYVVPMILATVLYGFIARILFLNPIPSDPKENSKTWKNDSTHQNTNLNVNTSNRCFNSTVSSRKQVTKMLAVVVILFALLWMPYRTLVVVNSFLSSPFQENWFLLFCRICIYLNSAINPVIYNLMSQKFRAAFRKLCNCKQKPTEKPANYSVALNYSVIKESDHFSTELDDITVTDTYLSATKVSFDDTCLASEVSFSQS
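TRHR-expressing cells loaded with fluo-8 calcium dye were read kinetically (ex 480/em 530) during compound addition, then stimulated with an EC20 of TRH (10 nM final). Enhancement of the Gq-mediated intracellular calcium response was scored.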
D1 antag: Antagonist of Human D 1 Dopamine Receptor: qHTS | activity change, negative = inhibition, % at 10 µM | 360,000 compounds, 3.2% hits | D(1A) dopamine receptor (Homo sapiens), P21728 | AID 504652, 2011 | HEK293 TREx D1 cells, calcium flux, dopamine EC80; hits give low values; in the data active = activity change below about -30%; note: % is set by controls: 0 for no effect and ±100 for the full control effect
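Compound effects on dopamine-evoked calcium signalling were measured in tetracycline-induced HEK293 Trex D1 cells. Dopamine at EC80 followed a 180 s compound pre-read, and fluorescence was tracked kinetically for 180 s more.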
D1 potentiator: Potentiators of Human D1 Dopamine Receptor: qHTS; D(1A) dopamine receptor (Homo sapiens), P21728; HEK293 TREx D1 cells, calcium flux, dopamine EC20 potentiation; potentiation, % at 10 µM; 360,000 compounds, 0.036% hits; AID 504651, 2011; in the data active = potentiation above about 30%; note: 0% is about no effect
D1 ag: Allosteric Agonists of the Human D1 Dopamine Receptor: qHTS | D(1A) dopamine receptor (Homo sapiens), P21728 | HEK293 T-REx D1 cells, calcium flux, agonist mode | activation, % at 2 µM | 360,000 compounds, 1% hits; note: 0% is about no effect
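Tetracycline-induced HEK293 TREx D1 cells, force-coupled to calcium signalling, were dye-loaded with a no-wash calcium kit. Compound was pin-added after a 10 s baseline. Fluorescence was read kinetically at 1 cycle/s for 180 s, with calcium rises flagged as agonism.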
TRHR agonist: qHTS for Small Molecule Agonists and Allosteric Enhancers of Human TRH Receptor: Primary Screen for Agonists; TRHR cells, calcium flux fluo-8, FDSS agonist mode; 360,000 compounds, 0.18% hits; Thyrotropin-releasing hormone receptor (Homo sapiens), P34981; activation, % at 2 µM; note: 0% is about no effect
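TRHR-expressing cells, plated overnight in medium with 10% serum, were loaded with fluo-8 calcium dye at room temperature. After a 10 s baseline, library compound was pin-added and calcium release was recorded kinetically (ex 480/em 530) as agonist response.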
* marks the source's active call; other numbers are inactive results; ! = not active in a repeat. A selection: hits, their analogues and other compounds. The true share with any hit is near 4.6%. Cut-off read from the data, not from the text of the source, unless noted: active = activation above about 30%; inactive = the rest.

`N#Cc1cc2c(nc1SCc1ccccc1)CCCCC2` gave TRHR PAM 8, D1 antag 5, D1 potentiator -2, D1 ag 12 and TRHR agonist 0.
O=C(Nc1nc2ccccc2s1)NC1CCCCC1 was read as TRHR PAM 9, D1 antag -6, D1 potentiator -6, D1 ag 7 and TRHR agonist 2.
C/C(=N\NC(=O)c1ccco1)c1ccc(-c2ccccc2)cc1 was read as TRHR PAM 9, D1 antag -1, D1 potentiator -4, D1 ag 2 and TRHR agonist 0.
`CCOc1ccc(NC(=O)CC2C(=O)N(c3ccc(Cl)cc3)C(=O)N2Cc2cccs2)cc1` (stereo unspecified) gave TRHR PAM 4, D1 antag -74*, D1 potentiator -3, D1 ag 1 and TRHR agonist 0.
`COc1ccc(NC(=O)Cn2cc(S(=O)(=O)c3ccccc3)c(=O)c3cc4c(cc32)OCO4)cc1` gave TRHR PAM 2, D1 antag -47*, D1 potentiator -4, D1 ag 4 and TRHR agonist 1.
Screening COc1cc([N+](=O)[O-])ccc1NC(=O)NCC1CCN(Cc2ccc(Cl)cc2)CC1 returned TRHR PAM 16, D1 antag -33*, D1 potentiator -10, D1 ag 31* and TRHR agonist 3.
Screening COc1cc(OC)cc(-c2nc3nc(C)c(CCC(=O)Nc4ccc(C)c(C)c4)c(C)n3n2)c1 returned TRHR PAM 6, D1 antag -57*, D1 potentiator -3, D1 ag 3 and TRHR agonist 1.
O=C(O)c1ccc(N/N=C/c2cccc(F)c2)cc1 was read as TRHR PAM 3, D1 antag -1, D1 potentiator 5, D1 ag 2 and TRHR agonist 0.
`Cc1ccc(-n2ncc(C(=O)NCCCN3CCCCC3)c2C2CCN(C(=O)OC(C)(C)C)CC2)cc1` gave TRHR PAM -9, D1 antag 7, D1 potentiator -3, D1 ag 4 and TRHR agonist 5.
Cc1ccsc1/C=N/NC(=O)C1CC(=O)N(c2ccccc2)C1 (stereo unspecified) was read as TRHR PAM 1, D1 antag -47*, D1 potentiator -7, D1 ag 0 and TRHR agonist 0.
For CCOC(=O)c1cc(-c2ccccc2)n(CC(=O)NC2CCC(C)CC2)c1C (stereo unspecified) the results were TRHR PAM 9, D1 antag -3, D1 potentiator -4, D1 ag 1 and TRHR agonist 0.
Screening Nc1nonc1C(=O)NCCNCc1ccccc1 returned TRHR PAM -4, D1 antag -47*, D1 potentiator 2, D1 ag 4 and TRHR agonist 0.
Screening COc1cccc(COC(=O)C2CCN(C(=O)c3ccc(F)cc3)CC2)c1OC returned TRHR PAM -6, D1 antag -45*, D1 potentiator -11, D1 ag 19 and TRHR agonist 0.
CCOC(=O)c1cc(-c2ccccc2)n(-c2cccc(C(=O)N(C)c3ccc(C)cc3)c2)c1C was read as TRHR PAM 19, D1 antag 5, D1 potentiator -6, D1 ag 3 and TRHR agonist 0.
Screening Cc1cc(OCC(=O)Nc2ccncc2)c(C)cc1Br returned TRHR PAM -9, D1 antag -33*, D1 potentiator -12, D1 ag 20 and TRHR agonist 0.
For O=C(Cc1ccc(F)cc1)NC1CCSC1=O (stereo unspecified) the results were TRHR PAM -1, D1 antag -33*, D1 potentiator -2, D1 ag 3 and TRHR agonist 0.
`Cc1ccc2c(c1)C1CN(C)CCC1N2S(=O)(=O)c1ccc(C(C)C)cc1` (stereo unspecified) gave TRHR PAM 0, D1 antag -31*, D1 potentiator -6, D1 ag 3 and TRHR agonist 1.
Screening Nc1ncc(Br)cc1S(=O)(=O)Nc1cc(C(F)(F)F)cc(C(F)(F)F)c1 returned TRHR PAM -7, D1 antag -34*, D1 potentiator -6, D1 ag 19 and TRHR agonist 4.
`Fc1ccc(-n2cc(CNCCc3ccccn3)c(-c3ccccc3Cl)n2)cc1` gave TRHR PAM 19, D1 antag 18, D1 potentiator -4, D1 ag 34* and TRHR agonist 1.
`COc1ccc(NC(=O)N(C2CCCCC2)C(C)c2ccco2)c(OC)c1` (stereo unspecified) gave TRHR PAM -19, D1 antag -78*, D1 potentiator -18, D1 ag 1 and TRHR agonist 0.
Screening CCOC(=O)c1cnc2c(ccc3ccccc32)c1Nc1ccccc1O returned TRHR PAM 1, D1 antag -47*, D1 potentiator -4, D1 ag 1 and TRHR agonist 0.
For CC(C)c1ccc(N2C(=O)C3C4C=CC(CC4)C3C2=O)cc1 (stereo unspecified) the results were TRHR PAM 1, D1 antag -26, D1 potentiator 0, D1 ag 12 and TRHR agonist 1.
Screening Cc1cc(S(=O)(=O)NCCc2csc(-c3cccc(F)c3)n2)ccc1F returned TRHR PAM -7, D1 antag 8, D1 potentiator -1, D1 ag 3 and TRHR agonist 0.
For Cc1ccc(CN2C(=O)N/C(=C\c3ccc(N4CCOCC4)cc3)C2=O)cc1 the results were TRHR PAM -3, D1 antag -2, D1 potentiator -6, D1 ag 2 and TRHR agonist 0.
`Fc1ccc(-n2nc(-c3ccccc3)c3cnc4ccccc4c32)cc1Cl` gave TRHR PAM 7, D1 antag -4, D1 potentiator 0, D1 ag 1 and TRHR agonist -1.
For O=C(NCc1cccc(F)c1)c1ccc(-n2cnc3cccnc32)cc1 the results were TRHR PAM 4, D1 antag -3, D1 potentiator 2, D1 ag 0 and TRHR agonist -1.
O=S(=O)(c1ccccc1)c1nnn2c1nc(NCc1ccc(Cl)cc1)c1sccc12 was read as TRHR PAM 28, D1 antag -34*, D1 potentiator -5, D1 ag 0 and TRHR agonist 0.
`COc1ccc(CCNC(=O)CCc2cn(Cc3ccccc3Cl)c3ccccc23)c(OC)c1` gave TRHR PAM -7, D1 antag -36*, D1 potentiator -2, D1 ag 4 and TRHR agonist 1.
